Measurements taken from the supplement of paper PMC9262897, “Low-cost anti-mycobacterial drug discovery using engineered E. coli” (Nature Communications, 2022).
Counter-ions that a name gives are not always drawn. ± gives the standard deviation of the averaged measurements.

Tests used:
Experiment in all cases: growth (OD600 after 10 h); higher = more growth (less inhibition)
[1] = system: E. coli TESEC Alr+ wild-type control; settings: compound 0.1 mM; raw OD600 reference: median of DMSO wells 0.241, cell-free background 0.041
Description: (§1)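 TESEC Mtb Alr E. coli, or the Alr+ wild-type control, in 384-well plates with Prestwick library compounds at 0.1 mM and 1% DMSO, across arabinose induction levels of 1E3 to 1E7 nM. Growth is read as OD600 after 10 h at 37 °C in triplicate biological replicates.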

E. coli TESEC Mtb Alr [2] = settings: compound 0.1 mM
Description: as §1

E. coli TESEC Mtb Asd = settings: compound 0.1 mM
Description: (§2)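 TESEC E. coli strains in which the native enzyme is deleted and replaced by arabinose-inducible Mtb Asd, DapB, CysH or TrpD, each grown in its selective medium. Strains were screened against the Prestwick library at 0.1 mM and 1% DMSO in 384-well format at low and high arabinose induction. Growth is read as OD600 after 10 h in triplicate.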

E. coli TESEC Mtb DapB = settings: compound 0.1 mM
Description: as §2

[3] = system: E. coli TESEC Alr+ wild-type control; settings: compound 0.1 mM; raw OD600 reference: median of DMSO wells 0.49, cell-free background 0.052
Description: (§3)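 TESEC Mtb Alr E. coli (ΔaraC ΔtolC ΔentC Δalr ΔdadX, arabinose-inducible Mtb Alr) or the Alr+ wild-type control strain, grown in defined M9-fructose medium without D-alanine in 96-well plates with Prestwick library compounds at 0.1 mM and 1% DMSO. Low Alr induction is 0.1 µM arabinose and high induction is 10 mM arabinose.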

E. coli TESEC Mtb Alr [4] = settings: compound 0.1 mM; remark: listed apart in the source
Description: as §3

[5] = arabinose 1000 nM, raw OD600 reference: median of DMSO wells 0.294, cell-free background 0.041
[6] = arabinose 10000 nM, raw OD600 reference: median of DMSO wells 0.264, cell-free background 0.041
[7] = arabinose 100000 nM, raw OD600 reference: median of DMSO wells 0.201, cell-free background 0.041
[8] = arabinose 1000000 nM, raw OD600 reference: median of DMSO wells 0.193, cell-free background 0.041
[9] = arabinose 10000000 nM, raw OD600 reference: median of DMSO wells 0.146, cell-free background 0.041
[10] = arabinose induction (level): High, raw OD600 reference: median of DMSO wells 0.331, cell-free background 0.041
[11] = arabinose induction (level): Low, raw OD600 reference: median of DMSO wells 0.417, cell-free background 0.041
[12] = arabinose induction (level): High, raw OD600 reference: median of DMSO wells […], cell-free background 0.041
[13] = arabinose induction (level): Low, raw OD600 reference: median of DMSO wells 0.227, cell-free background 0.041
[14] = arabinose 100 nM, raw OD600 reference: median of DMSO wells 0.413, cell-free background 0.052
[15] = arabinose 10000000 nM, raw OD600 reference: median of DMSO wells […], cell-free background 0.052

Structure (SMILES)	growth [1]	growth (E. coli TESEC Mtb Alr [2]; [5])	growth (E. coli TESEC Mtb Alr [2]; [6])	growth (E. coli TESEC Mtb Alr [2]; [7])	growth (E. coli TESEC Mtb Alr [2]; [8])	growth (E. coli TESEC Mtb Alr [2]; [9])	growth (E. coli TESEC Mtb Asd; [10])	growth (E. coli TESEC Mtb Asd; [11])	growth (E. coli TESEC Mtb DapB; [12])	growth (E. coli TESEC Mtb DapB; [13])	growth [3]	growth (E. coli TESEC Mtb Alr [4]; [14])	growth (E. coli TESEC Mtb Alr [4]; [15])
COc1cccc(C2(O)CCCCC2CN(C)C)c1 (stereo unspecified) [Tramadol hydrochloride]	0.238 ± 0.0082	0.308 ± 0.012	0.271 ± 0.0049	0.193 ± 0.0059	0.193 ± 0.012	0.1352 ± 0.00092	0.31 ± 0.028	0.403 ± 0.065	0.188 ± 0.04	0.202 ± 0.014	0.476 ± 0.013	0.4058 ± 0.0034	0.327 ± 0.016
CC(=O)O[C@H]1C[C@H](O[C@H]2[C@@H](O)C[C@H](O[C@H]3[C@@H](O)C[C@H](O[C@H]4CC[C@@]5(C)[C@H](CC[C@@H]6[C@@H]5C[C@@H](O)[C@]5(C)[C@@H](C7=CC(=O)OC7)CC[C@]65O)C4)O[C@@H]3C)O[C@@H]2C)O[C@H](C)[C@H]1O[C@@H]1O[C@H](CO)[C@@H](O)[C@H](O)[C@H]1O [Lanatoside C]	0.198 ± 0.0032	0.261 ± 0.024	0.26 ± 0.0028	0.295 ± 0.031	0.19 ± 0.0089	0.243 ± 0.024	0.339 ± 0.04	0.417 ± 0.057	0.184 ± 0.021	0.233 ± 0.03		0.4014 ± 0.0037	0.354 ± 0.0094
CCCC(C)C1(CC)C(=O)NC(=O)NC1=O (stereo unspecified) [Pentobarbital]	0.233 ± 0.0093	0.279 ± 0.016	0.255 ± 0.013	0.233 ± 0.019	0.203 ± 0.011	0.143 ± 0.0092	0.451 ± 0.018	0.399 ± 0.087	0.2 ± 0.01	0.265 ± 0.014	0.432 ± 0.011	0.4 ± 0.018	0.369 ± 0.0053
O=c1[nH]c2ccccc2n1CCCN1CCC(n2c(=O)[nH]c3cc(Cl)ccc32)CC1 [Domperidone]	0.129 ± 0.0039	0.183 ± 0.0075	0.214 ± 0.015	0.149 ± 0.0082	0.09803 ± 0.00075	0.124 ± 0.0039	0.1177 ± 0.0011	0.176 ± 0.018	0.137 ± 0.005	0.152 ± 0.0037	0.406 ± 0.011	0.41 ± 0.0087	0.246 ± 0.0035
CC[C@@]1([C@@H]2O[C@@H]([C@H]3O[C@@](O)(CO)[C@H](C)C[C@@H]3C)C[C@@H]2C)CC[C@H]([C@]2(C)CC[C@]3(C[C@H](O)[C@@H](C)[C@@H]([C@@H](C)[C@@H](OC)[C@H](C)C(=O)O)O3)O2)O1 [Monensin sodium salt]	0.218 ± 0.0078	0.279 ± 0.017	0.264 ± 0.0038	0.207 ± 0.028	0.159 ± 0.0076	0.138 ± 0.0041	0.295 ± 0.028	0.408 ± 0.016	0.162 ± 0.01	0.167 ± 0.0025	0.408 ± 0.05	0.384 ± 0.007	0.149 ± 0.013
CC[C@@H](C(N)=O)N1CCCC1=O [Levetiracetam]	0.247 ± 0.0084	0.304 ± 0.018	0.264 ± 0.0095	0.205 ± 0.0055	0.183 ± 0.0062	0.168 ± 0.0049	0.256 ± 0.074	0.313 ± 0.057	0.188 ± 0.0023	0.229 ± 0.023	0.453 ± 0.03	0.409 ± 0.0085	0.364 ± 0.028
CN1[C@@H]2CC[C@H]1C[C@@H](OC1c3ccccc3CCc3ccccc31)C2 [Deptropine citrate]	0.046 ± 0.0008	0.041 ± 0.0014	0.03993 ± 0.00025	0.043 ± 0.001	0.0411 ± 0.0015	0.04267 ± 0.00021	0.0939 ± 0.05	0.0858 ± 0.012	0.0744 ± 0.011	0.069 ± 0.01		0.392 ± 0.0043	0.0701 ± 0.03
NCCCNCCSP(=O)(O)O [Amifostine]	0.25 ± 0.0069	0.297 ± 0.011	0.273 ± 0.0058	0.253 ± 0.011	0.196 ± 0.013	0.145 ± 0.0044	0.372 ± 0.057	0.431 ± 0.061	0.196 ± 0.0064	0.209 ± 0.0086		0.402 ± 0.011	0.352 ± 0.011
CC(C)N(CCC(C(N)=O)(c1ccccc1)c1ccccn1)C(C)C (stereo unspecified) [Disopyramide]	0.2355 ± 0.0022	0.285 ± 0.018	0.25 ± 0.0026	0.195 ± 0.0071	0.171 ± 0.0034	0.14 ± 0.0064	0.313 ± 0.084	0.408 ± 0.057	0.175 ± 0.0095	0.195 ± 0.02	0.543 ± 0.056	0.41 ± 0.0056	0.351 ± 0.007
CC(=O)NC1CCSC1=O (racemic) [N-Acetyl-DL-homocysteine Thiolactone]	0.253 ± 0.013	0.312 ± 0.021	0.2598 ± 0.0021	0.222 ± 0.031	0.185 ± 0.005	0.144 ± 0.0094	0.29 ± 0.041	0.451 ± 0.01	0.226 ± 0.0088	0.242 ± 0.019		0.402 ± 0.0097	0.35 ± 0.02
CCCC[N+]1(C)[C@@H]2CC(OC(=O)[C@H](CO)c3ccccc3)C[C@H]1[C@@H]1O[C@@H]12 (stereo partly specified) [Butylscopolammonium (n-) bromide]	0.225 ± 0.0045	0.296 ± 0.012	0.2707 ± 0.0023	0.189 ± 0.01	0.185 ± 0.0011	0.132 ± 0.0029	0.372 ± 0.073	0.412 ± 0.034	0.216 ± 0.011	0.232 ± 0.015	0.531 ± 0.1	0.405 ± 0.0075	0.338 ± 0.021
CN1[C@@H]2C[C@@H](OC(=O)[C@H](CO)c3ccccc3)C[C@H]1[C@@H]1O[C@@H]12 [Scopolamine hydrochloride]	0.252 ± 0.0082	0.321 ± 0.023	0.292 ± 0.011	0.207 ± 0.012	0.182 ± 0.0041	0.157 ± 0.0084	0.469 ± 0.011	0.453 ± 0.025	0.201 ± 0.031	0.228 ± 0.03		0.408 ± 0.016	0.36 ± 0.01
CC(C)(N)Cc1ccccc1 [Phentermine hydrochloride]	0.232 ± 0.0076	0.288 ± 0.017	0.273 ± 0.0063	0.199 ± 0.033	0.193 ± 0.0084	0.138 ± 0.0031	0.318 ± 0.043	0.297 ± 0.017	0.206 ± 0.021	0.233 ± 0.014		0.413 ± 0.014	0.36 ± 0.0095
CN1CCC2(C)c3cc(O)ccc3N(C)C12 (single isomer, unassigned; (-)) [(-)-Eseroline fumarate salt]	0.225 ± 0.0084	0.287 ± 0.014	0.306 ± 0.0086	0.312 ± 0.015	0.168 ± 0.0079	0.19 ± 0.0049	0.194 ± 0.027	0.402 ± 0.064	0.197 ± 0.0051	0.209 ± 0.034	0.577 ± 0.095	0.42 ± 0.0066	0.317 ± 0.021
CC[C@@]1(O)C(=O)OCc2c1cc1n(c2=O)Cc2cc3ccccc3nc2-1 [Camptothecine (S,+)]	0.2398 ± 0.0022	0.28 ± 0.012	0.267 ± 0.0074	0.192 ± 0.016	0.184 ± 0.0026	0.141 ± 0.0034	0.292 ± 0.075	0.43 ± 0.046	0.199 ± 0.01	0.228 ± 0.039	0.477 ± 0.033	0.465 ± 0.052	0.434 ± 0.031
NCC1(CC(=O)O)CCCCC1 [Gabapentin]	0.255 ± 0.0094	0.324 ± 0.013	0.281 ± 0.011	0.215 ± 0.021	0.184 ± 0.003	0.156 ± 0.0041	0.478 ± 0.023	0.399 ± 0.044	0.215 ± 0.016	0.278 ± 0.045		0.401 ± 0.02	0.325 ± 0.022
